Compounds without any hit were thinned out: in the full panel of roughly 83,000, 20% have a hit.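 Single-dose data. Exposure time 48 hours. Values below 10 considered active.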 A number with no mark means an inactive call. Activity calls are given as the source filed them.
Test system: CAKI-1 renal
Experiment: NCI-60 one-dose screen, 48 h (100 = growth as untreated, 0 = no growth, -100 = all killed)
Settings: 10 µM unless noted
Procedure: Growth inhibition of the CAKI-1 human tumor cell line is measured as a screen for anti-cancer activity. Cells are grown in 96 well plates and exposed to the test compound for 48 hours. Compounds are tested at a single concentration, which is 10^-5 M for most compounds. The reported endpoint is percent growth (GI% or GIPRCNT), where numbers from 0 - 100% represent growth inhibition, and numbers from -100% - 0 represent cell death. For example, a value of 40 represents 60% growth inhibition. A value of 0 means no net growth occurred over the course of the experiment. A value of -40 indicates 40% of cells at the beginning of the experiment died by the end of the experiment. A value of -100 means all cells are dead at the end of the experiment.
NCI-60 Human Tumor Cell Lines Screen was performed using the standard one-dose NCI protocol, which is described in more detail at https://dtp.cancer.gov/discovery_development/nci-60/default.htm.
Compounds with GIPRCNT values below 10 were considered active. Activity score was based on GIPRCNT using the following formula: […]
Score is 0 for GIPRCNT values of 100 or above, 50 for GIPRCNT values of 0, and 100 for GIPRCNT values of -100.

SMILES	growth
Cc1c(C(=O)N[C@@H](Cc2ccccc2)C(=O)C(=O)NCc2ccc(F)cc2)[nH]c2ccccc2c1=O	96.9%
CC([C@H]1CCC2C3CCC4C(=O)C(NC=O)=CC[C@]4(C)C3CC[C@@]21C)N(C)C (stereo not given in full)	57.6%
CNCCCNc1nc2ccccc2c2c(=O)c3cc(OC)ccc3sc12	61.7%
O=c1c2cc(F)ccc2sc2c(N3CCNCC3)nc3ccccc3c12	-48.4% (active)
Cc1ccc(-c2nc(SCC(=O)Nc3nc(-c4ccc(Cl)cc4)cs3)[nH]c(=O)c2C#N)cc1	96.1%
CCCCOc1nc2ccc(OC)cc2cc1-c1cc(-c2ccc(Cl)cc2)nc(-c2ccc(Cl)cc2)c1	104%
CCCCOc1nc2c(C)cccc2cc1-c1cc(-c2ccc(Cl)cc2)nc(-c2ccc(Cl)cc2)c1	93.9%
COc1cc2cc(Oc3ccc(NC(=O)Nc4ccc(Cl)c(C(F)(F)F)c4)cc3)c(C)nc2cc1OCCN1CCOCC1	18.7%
Cc1ccc(-c2nc(N3CCN(C(=O)c4ccc(OC(F)(F)F)cc4)CC3)c3ccccc3n2)cc1	69.8%
O=C1c2ccccc2NC(n2sc3ccccc3c2=O)N1c1ccccc1 (stereo not given)	93.9%
O=CN(SSN(C=O)C1CCCCC1)C1CCCCC1	101%
CCOC(=O)c1cn2ncnc(Oc3ccc(NC(=O)NCCN4CCOCC4)c(Cl)c3)c2c1C	87.7%
COc1cc(C(=O)N2N=C(c3ccc(S(C)(=O)=O)cc3)CC2c2ccco2)cc(OC)c1OC (stereo not given)	43.7%
Cc1cc(=O)oc2cc(OC(=O)CN3CCN(C)CC3)ccc12	85.8%
COc1ccc(C(=O)/C=C/c2sc(Cl)nc2Cl)cc1	27.4%
C=CCNc1ccc2c3c(cccc13)C(=O)N(N1C(=O)c3cccc4cccc(c34)C1=O)C2=O	94.1%
c1ccc2c(-c3nc(-c4c[nH]c5ccncc45)cs3)c[nH]c2c1	17.1%
C=C1CC[C@@]2(C#N)[C@H]3[C@H](CC[C@@H]2C)[C@@H](C)C[C@@H](CC(C)(C)C#N)[C@H]13	19%
O=C(N=c1oc2ccccc2cc1-c1cc2ccccc2[nH]1)Nc1ccc(Cl)cc1	72.2%
NC(=O)Nc1ccc2ncnc(Nc3ccc(Cl)cc3)c2c1	40.1%

SMILES	growth
COC(=O)/C=C1\S/C(=N\Nc2ccc([N+](=O)[O-])cc2[N+](=O)[O-])N(C2CCCCC2)C1=O	57.1%
O=C(Cc1ccc(F)c(Cl)c1)Nc1cc(C2(C(F)(F)F)CC2)nn1CC1CCCCC1	-14.3% (active)
N#Cc1cccc(NC(=O)c2cc(-c3ccc(F)cc3F)ccc2O)c1	3.62% (active)
COc1ccc(C(=O)N=Nc2c(O)n(C)c3ccccc23)cc1	82.3%
COc1cccc(OC)c1C(=O)N[C@@H]1C(=O)N2[C@@H]1SC(C)(C)[C@@H]2C(=O)O	94.2%
COc1ccc(C(=O)n2nc(-c3ccccc3)nc2N)cc1OC	84.3%
N#CC1=C(N)Oc2c(sc3c(Br)cccc23)C1c1ccc(Br)cc1 (stereo not given)	32.8%
CC1Cc2ccccc2N1NC(=O)c1ccc(Cl)c(S(N)(=O)=O)c1 (stereo not given)	94.5%
O=C1CCC/C=C\C[C@H]2C=CC(=O)/C2=C/C[C@H](CCc2cccc(C(F)(F)F)c2)O1	12.5%
c1cc2nc(-c3cn[nH]c3)c3c(c2cc1-c1cn[nH]c1)C1CCC3C1 (stereo not given)	28.3%
CC(C)(C)NC(=O)C(OC(=O)c1cccc(Cl)c1)c1ccc(Cl)cc1 (stereo not given)	99.3%
O=C(N/N=C/[C@H](O)[C@@H](O)[C@@H](O)[C@H](O)CO)c1ccc(NC(=O)c2cccnc2)cc1	101%
CN1CCN(CC(=O)N2c3cccc4cccc(c34)N(C(=O)CN3CCN(C)CC3)C2c2cn(-c3ccccc3)nc2-c2cccc([N+](=O)[O-])c2)CC1	14.4%
COc1ccc(-c2nc3sc(-c4ccc(Cl)cc4)cn3n2)cc1	-3.32% (active)
Cc1ccc2c(-c3cc(-c4ccccc4)nc(N)c3C#N)cc(=O)oc2c1	100%
NC1=NC(c2cccc(Br)c2)c2sc3ccc(Cl)cc3c2N1 (stereo not given)	79.5%
CCN1C(=O)N(CC)C2Nn3c(s/c(=C4\C(=O)Nc5ccccc54)c3=O)=NC21 (stereo not given)	37.9%
COc1ccc(-c2[nH]c3ccc(OC)cc3c2/C=C(\C#N)S(=O)(=O)c2ccccc2)cc1	74.5%
Cc1ccc(C(=O)NN2C(=O)CSC2c2cccc([N+](=O)[O-])c2)cn1 (stereo not given)	79.5%
CCN1C(=O)N(CC)C2Nn3c(s/c(=C4\C(=O)N(CC(C)C)c5ccccc54)c3=O)=NC21 (stereo not given)	34.1%
